# Assay results as given in PubChem BioAssay AID504832 (National Center for Advancing Translational Sciences (NCATS), 2011).
# “And” between values parts separate entries of the source, which are not always exact repeats. Equal entries are not always repeated. Among all 310,000 compounds or so, about 18,000 (5.8%) were called active. A call without a number means that no potency is given here. Not shown: some 22% with an inconclusive outcome. The sample holds actives, similar compounds and a random draw of the others, so the mix is not that of the screen. The call rests on the fitted dose curve; in most records, active means well fitted inhibition curve with a large enough effect; inconclusive means small, poorly fitted or top-dose-only effect, or another doubt; inactive means no such curve, though single readings can be large or run the other way.
# Assay: Primary qHTS for delayed death inhibitors of the malarial parasite plastid, 48 hour incubation
# Conditions: P. falciparum luciferase growth in erythrocytes; series mostly up to 28.7 µM
# Method in brief: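 Growth was read as firefly luciferase luminescence after a 48 h, 37 C, 5% CO2 exposure of compounds to reporter-bearing P. falciparum cultures (0.1% parasitemia, 2% hematocrit final) in Albumax-supplemented RPMI 1640.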
# Potency means the concentration at half of the fitted maximal effect.
row,Structure (SMILES),Potency
1,O=C(c1cc(S(=O)(=O)N2CCOCC2)ccc1Cl)N1CCOCC1,inactive
2,O=C(CNC(=O)c1ccccc1Br)NNC(=O)c1cccs1,inactive
3,COc1ccc(N(C(=O)c2cccnc2)S(=O)(=O)c2ccc3c(c2)n(C)c(=O)n3C)cc1,inactive
4,O=Cc1c(Nc2ccccc2Cl)nc2ccccn2c1=O,inactive
5,O=C(/C=C/c1ccccc1[N+](=O)[O-])OCC(=O)N1CCCC1,inactive
6,O=C(COC(=O)c1cnc(Cl)c(Cl)c1)NCc1ccco1,inactive
7,COc1ccc(CCNC(=O)CN(C)S(=O)(=O)c2ccc3nc(C)sc3c2)cc1OC,inactive
8,COc1ccc(NS(=O)(=O)c2cccc(C(=O)NCCc3ccc(S(N)(=O)=O)cc3)c2)cc1,inactive
9,COCCn1c(C)cc(C(=O)CSc2nnc(C3CC3)n2C2CC2)c1C,inactive
10,O=C1C(=O)N(CCCO)C(c2ccccc2)/C1=C(\O)c1ccc(Br)cc1 (stereo unspecified),inactive
11,CCN(CC)S(=O)(=O)c1ccc2[nH]cc(C(=O)NCCc3ccccc3)c(=O)c2c1,13.1 µM (active)
12,CC1Cc2nc(SCC(=O)Nc3ccccc3F)n(C)c(=O)c2S1 (stereo unspecified),7.38 µM (active)
13,CC1(C)C(C=C(Cl)Cl)C1C(=O)NC(O)C(=O)c1ccccc1 (stereo unspecified),inactive
14,COc1ccccc1C1=CC(=O)C[C@H](c2ccc(F)cc2)C1,inactive
15,O=C(COc1coc(CN2CCN(c3ccccc3F)CC2)cc1=O)N1CCc2ccccc21,inactive
16,CN(C)c1nccc(NCc2ccccc2)c1C#N,inactive
17,Clc1ccc(N/N=C/c2cccs2)nn1,inactive
18,Cc1cccc(N(C(=O)Cc2cccs2)C(C(=O)NCc2ccco2)c2ccncc2)c1 (stereo unspecified),inactive
19,CCCc1c(C(=O)N/N=C(\C)CCc2ccc(OC)cc2)nnn1-c1nonc1N,inactive
20,CC(C)(C)C1CCC(C(=O)NCC(c2cccs2)N2CCOCC2)CC1 (stereo unspecified),inactive
21,Cc1cccc(OCC(=O)Nc2ccc(C(=O)O)cc2NC(=O)COc2cccc(C)c2)c1,inactive
22,CCOC(=O)C1CCN(C(=O)COc2cccc3ccccc23)CC1,inactive

row,Structure (SMILES),Potency
1,Clc1ccc(CSc2nnc3c(n2)[nH]c2ccccc23)cc1,5.22 µM (active)
2,CC(NC(=O)c1cc2cc(Cl)ccc2oc1=N)c1ccccc1 (stereo unspecified),inactive
3,Cc1c(C)c2cc3c4c(oc3c(C)c2oc1=O)CCCC4,inactive
4,COc1cc(C(=S)N2CCOCC2)ccc1O,inactive
5,Cc1ccc(C(=O)NC(=S)Nc2ccc(N3CCOCC3)cc2)cc1,inactive
6,O=C(CSc1nnc(Nc2ccccc2F)s1)NC1CCCC1,inactive
7,COc1ccc(C(=O)OCC(=O)c2ccc(C)c(S(=O)(=O)N3CCOCC3)c2)cc1OC,inactive
8,Cn1cc(/C=C/c2nc3ccccc3c(=O)n2-c2cccc([N+](=O)[O-])c2)c2ccccc21,10.4 µM (active)
9,COc1ccc(-c2csc(NC(=O)CCCc3cccs3)n2)cc1,inactive
10,O=S(=O)(O)Oc1c[nH]c2ccccc12,7.38 µM (active)
11,CCOC(=O)CNc1nc(Cl)nc(Nc2ccc(OC)cc2OC)n1,inactive
12,Cc1cccc(-n2c(C)cc(/C=N\NC(=O)c3cccs3)c2C)c1,5.22 µM (active)
13,COC(=O)C1(C)NC(c2ccc(C)cc2)C2C(=O)N(c3ccc(F)cc3)C(=O)C21 (stereo unspecified),inactive
14,COc1ccccc1NC(=O)CSc1nnc(C)n1CC1CCCO1 (stereo unspecified),inactive
15,Cc1ccc(S(=O)(=O)N2CCC3(CC2)OCCO3)c(C)c1,inactive
16,O=C(NCc1ccccc1)C1=C[C@H](C2CC2)C[C@H](OCc2ccc(CO)cc2)O1,inactive
17,COc1ccc(C)cc1NC(=O)Nc1ccccc1SC,inactive
18,CCCCN(CCCC)CCC(O)c1cc2c(Cl)cc(Cl)cc2c2cc(C(F)(F)F)ccc12 (stereo unspecified),3.2 nM (active) and 4.1 nM (active)
19,CC1=C(C/C=C(\C)CCCC(C)CCCC(C)CCCC(C)C)C(=O)c2ccccc2C1=O (stereo unspecified),10.7 µM (active)
20,Cc1ccc(S(=O)(=O)N2CCN(C(=O)COC(=O)c3c(C)cc(C)cc3C)CC2)c(C)c1,14.7 µM (active)
21,C#CC(C)(C)NC(=O)c1cnc(-c2ccccc2)nc1-c1ccccc1,inactive
22,Cc1ccccc1-n1c(SCC(=O)Nc2cccc3ccccc23)nc(O)cc1=O,13.1 µM (active)

row,Structure (SMILES),Potency
1,O=S(=O)(Nc1ccccc1Cl)c1cccc2nsnc12,inactive
2,COc1ccc(CCNC(=O)C(=O)NCC2OCCN2S(=O)(=O)c2ccc(OC)c(C)c2)cc1 (stereo unspecified),inactive
3,Nc1nonc1-n1nnc(C(=O)N/N=C/c2ccc(Cl)cc2)c1-c1ccc2c(c1)OCO2,0.329 µM (active)
4,COc1ccc(NC(=O)CNC(=O)Cc2ccccc2)cc1OC,inactive
5,CC(=O)c1ccc(S(=O)(=O)NCc2nnnn2-c2ccccc2)cc1,inactive
6,O=C(Nc1cccc(F)c1)[C@@H]1CCCN1,inactive
7,Cn1nccc1/C=N\NC(=O)c1ccc(Cl)cc1,inactive
8,Cc1ccc(C)c(NC(=O)C2CCCN2C(=O)OC(C)(C)C)c1 (stereo unspecified),inactive
9,CCC(=O)Nc1ccc(C(=O)NNC(=O)c2ccc(Cl)cc2)cc1,inactive
10,Cc1ccc(N2C(=O)CC(Nc3cccc4ccccc34)C2=O)cc1 (stereo unspecified),inactive
11,CCC(=O)Nc1ccc(Nc2nc(Cl)nc(Nc3ccc(NC(=O)CC)cc3)n2)cc1,inactive
12,COc1ccccc1OCC(=O)OCc1cc(-c2ccco2)on1,inactive
13,CN1C(=O)[C@H]2[C@@H](C3CC3)N3C(=O)CN(Cc4ccccc4)C(=O)[C@@]3(C)[C@H]2C1=O,inactive
14,CC1(C)O[C@@H]2[C@H](O1)[C@@H](CO)O[C@H]2n1c(N2CCCCC2)nc2c(N)ncnc21,inactive
15,COC(=O)C1(C)NC(c2ccc(F)cc2)C2C(=O)N(c3ccccc3)C(=O)C21 (stereo unspecified),inactive
16,CC(=O)c1c(C)[nH]c(C(=O)COc2ccc3c(C)cc(=O)oc3c2)c1C,inactive
17,COc1cc2c(cc1NC(=O)CN1CCN(S(=O)(=O)c3ccc(F)cc3)CC1)oc1ccccc12,10.4 µM (active)
18,CN1CN(C)c2ccc([N+](=O)[O-])c3cccc1c23,inactive
19,Cc1ccc(C)c(NC(=O)CN(C)C(=O)c2ccc3ncsc3c2)c1,inactive
20,CN(Cc1cnccn1)C(=O)c1cc(COc2cccc(C(F)(F)F)c2)on1,inactive
21,CC(=O)Oc1ccccc1C1=NN(C(C)=O)C(c2ccccc2)C1 (stereo unspecified),inactive
22,CCc1ccc(C(CNc2nc(C(F)(F)F)nc3ccccc23)N(C)C)cc1 (stereo unspecified),11.7 µM (active)
